Hit rate of the full screen: of about 39,000 compounds, about 3,300 (8.5%) were called active. Only a selection was taken, and actives are over-represented in it overall.

For 17 compounds, cytotoxicity call results are on record in the antibiotic and cytotoxicity screens of Wong et al. (2023).

This experiment relates to HepG2. Put plainly: cytotoxicity call (relative viability < 0.9). The following applies: 10 µM.
As for `C[C@@H]1CCCCO[C@@H](CN(C)C(=O)Nc2ccc(F)cc2)[C@H](C)CN([C@H](C)CO)C(=O)c2cc(NC(=O)NC3CCCCC3)ccc2O1`, the cytotoxicity call was “inactive”.
To `C[C@@H]1CCCCO[C@@H](CN(C)Cc2ccccc2)[C@H](C)CN([C@H](C)CO)C(=O)c2cc(NC(=O)Nc3ccc4c(c3)OCO4)ccc2O1` belongs “inactive”.
Take `CC(=O)NCCCC[C@@H]1NC(=O)[C@@H]2C[C@H](C(=O)NCCCCCN)[C@H](c3ccc(O)cc3)N2C1=O`: the cytotoxicity call is “inactive”.
To `CO[C@H]1CN(C)C(=O)c2ccc(NS(=O)(=O)CC(F)(F)F)cc2OC[C@H](C)N(C(=O)c2ccc3c(c2)OCO3)C[C@H]1C` belongs “inactive”.
Consider `O=C(C[C@@H]1CC[C@H]2[C@@H](COC[C@@H](O)CN2C(=O)c2ccccc2F)O1)N1CCN(c2ccccc2)CC1`, for which the cytotoxicity call is “inactive”.
To `COc1ccc(S(=O)(=O)N(C)C[C@H]2Oc3c(NC(=O)Nc4cccc5ccccc45)cccc3C(=O)N([C@H](C)CO)C[C@@H]2C)cc1` belongs “active”.
As for `CCOC(=O)[C@H]1C/C=C/C[C@H](C(=O)OCC)C(=O)O[C@H]2[C@@H](OC)O[C@H](CO)[C@@H](OC(=O)Nc3ccc(Br)cc3)[C@@H]2OC1=O`, the entry is “active”; as for `CC(C)(Sc1cc(C(C)(C)C)c(O)c(C(C)(C)C)c1)Sc1cc(C(C)(C)C)c(OC(=O)CCC(=O)O)c(C(C)(C)C)c1`, “inactive”; as for `C[C@@H]1CN([C@H](C)CO)S(=O)(=O)c2ccc(C#Cc3cccc(F)c3)cc2O[C@@H]1CN(C)S(=O)(=O)c1cn(C)cn1`, “inactive”.
As for `C[C@@H]1CN([C@H](C)CO)C(=O)c2cc(NS(=O)(=O)c3ccc(Cl)cc3)ccc2O[C@@H](C)CCCCO[C@@H]1CN(C)C(=O)CCC(F)(F)F`, the entry is “inactive”.
In the case of `C=CCC[C@H](Cc1ccc(F)cc1)C(=O)O[C@@H](CNC(=O)[C@H](CC=C)CC(=O)N(CCO)Cc1ccccc1)c1ccccc1`, the cytotoxicity call was “inactive”.
As for `C[C@@H]1O[C@@H](O[C@H]2[C@H](O[C@H]3[C@H](O)[C@@H](O[C@@H]4O[C@H](CO)[C@@H](O[C@@H]5O[C@H](CO)[C@H](O)[C@H]5O)[C@H](O)[C@H]4O)[C@H](O[C@H]4CC[C@]5(C)[C@H]6CC[C@]78OC[C@@]9(CCC(C)(C)C[C@@H]97)[C@H](O)C[C@@]8(C)[C@]6(C)CC[C@H]5C4(C)C)O[C@@H]3C(=O)O)O[C@H](CO)[C@H](O)[C@@H]2O)[C@H](O)[C@H](O)[C@H]1O`, the entry is “inactive”; as for `C[C@H](CO)N1C[C@H](C)[C@H](CN(C)C(=O)Nc2ccc(F)cc2)Oc2ccc(NC(=O)CCN3CCOCC3)cc2CC1=O`, “inactive”; as for `C[C@@H]1CN([C@H](C)CO)C(=O)c2cc(NS(=O)(=O)c3ccccc3)ccc2O[C@@H](C)CCCCO[C@@H]1CN(C)C(=O)NC1CCCCC1`, “inactive”.
To `CC(C)NC(=O)Nc1ccc2c(c1)C(=O)N([C@H](C)CO)C[C@@H](C)[C@@H](CN(C)C(=O)Nc1ccc3c(c1)OCO3)O2` belongs “inactive”.
To `Cl.NCCCC(N)C(=O)O` (configuration not stated) belongs “active”; to `C[C@@H]1CCCCO[C@@H](CN(C)C(=O)C2CCCCC2)[C@@H](C)CN([C@H](C)CO)C(=O)c2cc(NC(=O)Nc3ccc(F)cc3)ccc2O1`, “inactive”.
